This is a sample that favours compounds with a hit; in the whole collection about 0.39% have one here.
EPAC1 antagonist: antagonists of human EPAC1; O95398; EPAC1 GEF assay, Rap1b-BODIPY-GDP exchange fluorescence; Potency, µM (doses to about 115 µM), usual class: inhibitors; hit rate 0.14% among 360,000; also: nearly all actives have a fitted effect of over 50% in size
EPAC2 agonist: EPAC2 (human) agonism; Q8WZA2; EPAC2 activation, biochemical qHTS; response scale: 100% = 6.5 mM cAMP response; Potency, µM (series often up to 154 µM), most hits filed as activators; hit rate 0.079% among 360,000; AID 720711; also: nearly all actives have a fitted effect of over 50% in size
Target sequence (Q8WZA2 whole entry, looked up): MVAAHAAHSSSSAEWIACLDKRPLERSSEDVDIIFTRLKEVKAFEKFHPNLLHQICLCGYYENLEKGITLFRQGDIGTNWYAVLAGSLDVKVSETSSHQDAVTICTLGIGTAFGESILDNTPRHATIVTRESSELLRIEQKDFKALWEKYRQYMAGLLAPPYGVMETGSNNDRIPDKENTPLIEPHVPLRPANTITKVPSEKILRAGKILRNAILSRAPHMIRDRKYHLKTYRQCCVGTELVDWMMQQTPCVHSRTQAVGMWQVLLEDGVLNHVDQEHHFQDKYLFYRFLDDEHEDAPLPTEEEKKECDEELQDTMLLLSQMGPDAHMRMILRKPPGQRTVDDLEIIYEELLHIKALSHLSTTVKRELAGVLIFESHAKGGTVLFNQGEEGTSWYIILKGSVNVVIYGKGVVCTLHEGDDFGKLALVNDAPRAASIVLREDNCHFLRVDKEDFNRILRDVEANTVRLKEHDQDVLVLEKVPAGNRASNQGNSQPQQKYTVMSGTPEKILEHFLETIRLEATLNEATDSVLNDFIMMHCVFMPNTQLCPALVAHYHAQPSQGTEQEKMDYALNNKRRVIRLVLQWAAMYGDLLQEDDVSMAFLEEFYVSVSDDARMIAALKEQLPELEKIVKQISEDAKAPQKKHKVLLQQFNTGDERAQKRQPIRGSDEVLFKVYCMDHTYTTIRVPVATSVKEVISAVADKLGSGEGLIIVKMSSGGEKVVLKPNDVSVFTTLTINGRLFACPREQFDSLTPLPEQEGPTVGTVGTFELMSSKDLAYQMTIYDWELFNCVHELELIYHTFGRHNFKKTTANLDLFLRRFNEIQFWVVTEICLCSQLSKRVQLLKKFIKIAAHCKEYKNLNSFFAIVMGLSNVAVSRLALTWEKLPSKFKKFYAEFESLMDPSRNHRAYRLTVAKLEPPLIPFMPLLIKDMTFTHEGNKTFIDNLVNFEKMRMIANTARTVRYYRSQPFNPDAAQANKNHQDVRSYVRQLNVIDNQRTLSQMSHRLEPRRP
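Nucleotide exchange monitored as fluorescence drop when BODIPY-GDP leaves Rap1B. Reaction: 100 nM EPAC2, 250 nM RAP1B-BODIPY-GDP, 50 uM GDP, room temperature, kinetic read over 30 min. Activity expressed relative to 6.5 mM cAMP.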
EPAC1 agonist: agonists of human EPAC1; EPAC1 agonist qHTS, biochemical assay; response scale: 100% = response to 6.5 mM cAMP; hit rate 0.073% among 360,000; O95398; Potency, µM (titrated, usually from 154 µM), hits mostly activators; also: nearly all actives have a fitted effect of over 60% in size
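Compounds were pinned as a concentration titration into mixtures of EPAC1 (100 nM), BODIPY-GDP-loaded Rap1B (250 nM) and GDP (50 uM). After 5 min at room temperature, fluorescence was followed for 30 min; activity was scaled to 6.5 mM cAMP.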
EPAC2 antag: EPAC2 (human) antagonism | EPAC2 GEF exchange of Rap1B-BODIPY-GDP, fluorescence | Potency, µM (series often up to 114 µM), most hits filed as inhibitors | hit rate 0.18% among 360,000; also: nearly all actives have a fitted effect of over 45% in size
Numbers stand for hits; i = inactive; ? = inconclusive; + = active, no number. Calls follow the shape of the dose curve; as a rule, active = well fitted curve in the direction sought with a large enough effect; inconclusive = small, poorly fitted or top-dose-only effect, or another doubt; inactive = no such curve, though single readings can be large; an effect the other way counts as inactive or inconclusive.

SMILES	EPAC1 antagonist	EPAC2 agonist	EPAC1 agonist	EPAC2 antag
Cc1c(C(=O)NCc2cccc(C(F)(F)F)c2)sc(=O)n1Cc1ccccc1F	i	i	i	i
CC1CC1c1ccc(/C=C(\C#N)C(=O)Nc2ccccc2Cl)o1 (centres undefined)	i	i	100µM	i
CCOC(=O)C1CCCN(C(=O)c2sc(-c3ccccc3)nc2C)CC1 (centres undefined)	i	i	i	i
CC(=O)/C=C/c1ccc(C)o1	i	i	i	i
Cc1cc2c(cc1C)-n1nnnc1C(N1CCN(c3ccccc3F)CC1)C(=O)N2 (centres undefined)	i	i	i	i
Cc1cc(O)c(C(=O)/C=C/c2cccc([N+](=O)[O-])c2)c(=O)o1	56µM	i	i	i
O=C1/C(=C/c2cccnc2)SC(=S)N1Cc1ccco1	i	i	i	i
NC(=O)CSc1nc2c(sc3ccccc32)c(=O)n1CCCC(=O)NCC1CCCO1 (centres undefined)	i	i	+	i
Cc1cccc(OCC(=O)Nc2cccc(C(=O)Nc3ccccc3C(=O)O)c2)c1	?	i	i	i
COc1ccccc1-c1csc(C(C)(O)c2ccccc2)n1 (centres undefined)	i	i	i	i
CCc1ccc(OCCNC(=O)c2ccccc2SCc2ccc(F)cc2)cc1	i	i	i	i
COCCN=c1scc(-c2ccco2)n1/N=C/c1ccc(O)c(O)c1O	17.8µM	i	i	i
CCCN(CC(=O)Nc1ccccc1C)C(=O)c1cc(C)oc1C	i	i	i	i
Cc1cc(O)c(C(=O)/C=C/c2ccccc2O)c(=O)o1	i	i	i	i
COc1ccc(NC(=O)C2(C)CCN2Cc2ccc(C(C)C)cc2)cc1OC (centres undefined)	i	i	i	i
Cc1cccc(C)c1OCC(=O)Nc1ccccc1N1CCCCC1	i	i	i	10µM
Cc1cccc(N(Cc2ccccc2)C(=O)CSC(C)C(=O)Nc2cc(C)on2)c1 (centres undefined)	i	i	112µM	i
CCc1nc2ccc(C(=O)N(C)CCCN(C)C)cn2c1N(C)Cc1cc2ccccc2s1	i	i	i	i
C=CCn1c(=O)[nH]c2nc3cc(N=CN(C)C)c(C)cc3nc2c1=O	i	?	i	i
CC(=O)NC(c1ccco1)c1ccc2cccnc2c1O (centres undefined)	i	i	i	i
NS(=O)(=O)c1cc(C(=O)NC2CCSc3ccccc32)ccc1Cl (centres undefined)	28µM	i	i	35µM
COc1ccc(C=NNc2ccc(S(=O)(=O)Nc3ccccc3C(=O)O)cc2[N+](=O)[O-])c(OC)c1	50.1µM	i	i	i
O=C(NCc1ccccc1)C1Cc2c(-c3ccc(Cl)cc3)ccnc2O1 (centres undefined)	i	i	i	i
O=C1NC(=S)S/C1=C\c1cc(Cl)cc(Cl)c1O	39.8µM	i	i	56.2µM
O=C(CN1C(=O)/C(=C2/SC(=S)N(CCS(=O)(=O)O)C2=O)c2ccccc21)Nc1cccc(C(F)(F)F)c1	39.8µM	i	i	56.2µM
SMILES	EPAC1 antagonist	EPAC2 agonist	EPAC1 agonist	EPAC2 antag
COc1cc(/C=C(\C#N)c2nc3ccc(C)cc3[nH]2)cc([N+](=O)[O-])c1O	28.2µM	i	i	?
Cc1cccc(C)c1-n1c(C)cc(/C=N\Nc2ccc([N+](=O)[O-])cn2)c1C	i	4µM	i	i
CC1=NN(c2ccccc2)C(=O)/C1=C/c1c(O)n(-c2ccc(F)c(Cl)c2)[nH]c1=O	50µM	i	i	89µM
CC1OC(CCc2cccc(Cl)c2)Cc2[nH]c(=S)[nH]c(=O)c21 (centres undefined)	i	i	i	i
COc1cc(/C=C(\C#N)c2nc3ccc(C)cc3[nH]2)c([N+](=O)[O-])cc1OC	i	i	i	i
O=C(NCc1cccc(F)c1)c1cccc2c1C(=O)c1ccc(N3CCOCC3)cc1S2(=O)=O	i	89.1µM	i	i
CCOC(=O)c1cc(C)n(-c2ccc(Cl)cc2)c1C	i	i	i	?
CCOC(=O)c1cc2c(ccn2C)n1CC(=O)N1CCN(c2cccc(C(F)(F)F)c2)CC1	56.2µM	i	i	?
COc1ccc(C(=O)c2ccccc2Cl)cc1	i	i	i	i
CN=c1scc(-c2cccs2)n1/N=C/c1ccc(O)c(O)c1O	?	i	i	i
Oc1ccc(Br)cc1C=Nc1cccn2cc(-c3ccccc3)nc12	i	i	i	79µM
N#C/C(=C/c1ccc(N2CCCCC2)o1)C(=O)Nc1ccc(Cl)cc1	i	100µM	100µM	i
CC(C)Cc1csc(NC(=O)c2ccc(F)cc2)c1C(=O)O	35µM	i	i	i
COCCNC(=O)C[C@@H]1C[C@H]2c3cc(NC(=O)Nc4ccc(F)cc4)ccc3O[C@H]2[C@H](CO)O1	i	i	i	i
Cc1ccc(S(=O)(=O)N2C[C@@H](C)[C@]3(C2)[C@H](O)[C@H](OC(=O)Nc2cccs2)C[C@H]2C(=O)N(c4ccccc4)C(=O)[C@H]23)cc1	i	i	i	i
O=C(Cn1ccc(=O)[nH]c1=O)c1ccc([N+](=O)[O-])o1	i	?	100µM	i
CC(=O)N1CC=C2C(C#N)=C(N)C(C#N)(C#N)C(CCc3ccccc3)C2C1 (centres undefined)	i	i	i	i
COc1cc(-c2cnc3c(NC=O)cc(-c4ccsc4)cn23)cc(OC)c1OC	i	i	i	i
Cc1ccc(-n2nc3ccc(NC(=O)/C=C/c4ccco4)cc3n2)cc1	22.4µM	i	i	i
CN1CCN(c2ccc(CNC(=O)C3(C)Cc4c(-c5ccc6c(c5)OCO6)ccnc4O3)cc2)CC1 (centres undefined)	?	i	i	i
CC(=O)c1ccc(OC2(C)CCN(CCOc3ccc(C)cc3)C2)cc1 (centres undefined)	i	i	i	?
CCOC(=O)c1cc2ccccc2n1C1CCN(C)CC1	i	i	i	i
O=C(CN1C(=O)/C(=C2\SC(=S)N(CCS(=O)(=O)O)C2=O)c2ccccc21)Nc1cccc(Br)c1	?	i	i	?
CCOC(=O)C1=C(C)N=c2sc(=Cc3ccc(OCC(=O)O)cc3)c(=O)n2C1c1ccc(Cl)cc1 (centres undefined)	?	i	i	i
OCCNc1c2ccccc2nc2c(F)c(F)c(F)c(F)c12	i	i	i	i
SMILES	EPAC1 antagonist	EPAC2 agonist	EPAC1 agonist	EPAC2 antag
COC(=O)c1ccc(-n2c(C)cc(C(=O)CCl)c2C)cc1	i	i	i	35µM
CN(C)c1ccc(/C=C(/C#N)C(=O)Nc2nc3c(s2)CCN(Cc2ccccc2)C3)cc1	i	100µM	i	i
O=c1cc(CN2CCN(S(=O)(=O)c3cccc(Cl)c3)CC2)c2ccc(O)cc2o1	79µM	i	i	i
O=C(N=c1ccn(-c2nc3ccccc3nc2NS(=O)(=O)c2ccc(Cl)cc2)cc1)c1cccs1	i	i	i	i
N#C/C(=C\c1coc2ccc(O)cc2c1=O)C(=O)Nc1nc2ccccc2s1	i	31.6µM	89.1µM	i
CSc1ncnc2c1ncn2CCCN1CCN(Cc2cccc3ccccc23)CC1	i	i	i	i
COc1cc(NC(=O)c2sc3ncn(CC(=O)N4CCCCC4C)c(=O)c3c2C)cc(OC)c1OC (centres undefined)	i	i	i	i
